# Mtb FBA inh – inhibits M. tuberculosis FBA enzyme; P9WQA3; purified M. tuberculosis FBA, fluorescence read-out; inhibition, % at 1 µM; 2.3% of 360,000 active; AID 588726; in the data active = inhibition above about 27%
# Autofluor counter – counter-screen for toxin protease inhibitors: compound fluorescence | compound autofluorescence counterscreen, microsphere flow cytometry; stronger effect = higher value | fluorescence intensity (concentration not given with the values) | 3.1% of 360,000 active; in the data active = fluorescence intensity above about 16000; inconclusive = no clear call, values can overlap the other calls
# BoNT-F LC inh – BoNT F light chain protease inhibition; 0.22% of 360,000 active; inhibition, % at 10 µM; Multiplex microsphere protease cleavage assay, flow cytometry; in the data active = inhibition above about 35%, passing the limit was not always enough; inconclusive = no clear call, values can overlap the other calls
# Anthrax LF inh2 – inhibitors of Bacillus anthracis lethal factor protease. AID 588501. 0.12% of 360,000 active. P15917. inhibition, % at 10 µM. multiplex microsphere protease cleavage assay, LF
# Target sequence (P15917 whole entry, looked up): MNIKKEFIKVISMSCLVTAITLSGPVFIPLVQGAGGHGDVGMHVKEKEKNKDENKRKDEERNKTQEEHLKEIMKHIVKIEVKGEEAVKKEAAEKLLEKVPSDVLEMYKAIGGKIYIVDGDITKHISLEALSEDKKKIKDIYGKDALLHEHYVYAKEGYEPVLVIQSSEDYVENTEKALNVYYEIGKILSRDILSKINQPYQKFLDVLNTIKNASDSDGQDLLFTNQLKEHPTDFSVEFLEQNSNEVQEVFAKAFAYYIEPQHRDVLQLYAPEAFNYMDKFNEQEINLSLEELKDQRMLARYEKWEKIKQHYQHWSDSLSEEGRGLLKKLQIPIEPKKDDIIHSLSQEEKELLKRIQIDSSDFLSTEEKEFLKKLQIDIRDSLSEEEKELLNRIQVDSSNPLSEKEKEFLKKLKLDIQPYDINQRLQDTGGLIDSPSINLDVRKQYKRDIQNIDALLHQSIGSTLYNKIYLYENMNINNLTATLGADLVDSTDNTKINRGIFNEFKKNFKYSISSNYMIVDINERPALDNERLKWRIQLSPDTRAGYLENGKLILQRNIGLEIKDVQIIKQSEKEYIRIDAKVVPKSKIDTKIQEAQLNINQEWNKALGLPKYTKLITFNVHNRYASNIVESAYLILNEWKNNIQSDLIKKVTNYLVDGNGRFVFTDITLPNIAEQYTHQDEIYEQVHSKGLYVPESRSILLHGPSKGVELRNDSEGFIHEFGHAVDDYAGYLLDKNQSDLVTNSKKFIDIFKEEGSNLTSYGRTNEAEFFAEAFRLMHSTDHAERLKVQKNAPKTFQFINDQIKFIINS
# BoNT-A LC inh2 – inhibitors of Botulinum neurotoxin A light chain protease; 0.17% of 360,000 active; multiplex microsphere protease substrate cleavage, flow cytometry; inhibition, % at 10 µM
# GDH-TPI counter – inhibits GDH-TPI coupling enzymes, artifact for Mtb FBA screen. GDH-TPI coupled enzyme counterscreen, NADH absorbance. inhibition, % at 4.8 µM. AID 588335. 1.2% of 360,000 active; in the data active = inhibition above about 30%
# A number is an active result; 0 = inactive; ? = inconclusive; - = no result shown; + = active, no number. An excerpt weighted towards active compounds, which were near 6.6% of everything screened. Cut-off read from the data, not from the text of the source, unless noted: active = inhibition above about 30%; inconclusive = no clear call, values can overlap the other calls; inactive = below that.
SMILES,Mtb FBA inh,Autofluor counter,BoNT-F LC inh,Anthrax LF inh2,BoNT-A LC inh2,GDH-TPI counter
C#Cc1ccc(C(=O)Nc2ccc(N3CCC(C)CC3)c(C(N)=O)c2)cc1,0,0,0,0,0,0
CCOC(=O)C(C)Oc1cccc2c(=O)n(CC(=O)Nc3ccc(OC)cc3)ccc12 (stereo unspecified),0,0,0,0,0,0
COc1ccc2nc(NC(=O)c3ccc(NS(=O)(=O)c4cccs4)cc3)sc2c1,0,0,0,0,0,40
COc1ccc(-c2nc3ccccc3n2Cc2ccccc2)cc1,0,0,0,0,0,0
C=C(C)C1CC=C(C)/C(=N/NC(=O)C2CC2c2ccccc2)C1 (stereo unspecified),0,0,0,0,0,0
CCCc1cc(C(=O)NC(C)C2CCCO2)cs1 (stereo unspecified),0,0,0,0,0,0
COc1ccc(N2CCN(C(=O)CSc3nnc4n3C(C)(C)Cc3ccccc3-4)CC2)cc1,0,22079,0,0,0,0
CCc1ccc(NC(=O)NCc2ccc3c(c2)OCO3)cc1,0,0,0,0,0,0
CC(=O)NC12CC3CC(C)(C1)CC(NC(C)=O)(C3)C2,0,23165,0,0,?,0
COC(=O)Cc1c(C)c2ccc(OC(=O)c3ccco3)cc2oc1=O,+,0,0,0,0,0
Cc1ccc(NC(=O)c2cc([N+](=O)[O-])ccc2N2CCOCC2)cc1C,0,0,0,0,0,0
CCN1C=C(C(=O)OC)C(c2cccc(C)c2)C(C(=O)OC)=C1,+,0,0,0,0,0
CCC(NC(=O)Cc1c(C)c2ccc(OC)c(C)c2oc1=O)C(=O)NC(Cc1ccc(Cl)cc1)C(=O)O (stereo unspecified),143.1,0,0,0,0,0
COC(=O)c1ccc(OC(=O)CN2C(=O)c3ccccc3C2=O)cc1,0,0,?,38,0,0
O=C(CN1CCN(c2nc(-c3ccccc3)cs2)CC1)NNC(=O)c1ccco1,0,0,0,0,0,0
COc1cc(C2Nc3ccccc3C(=O)N2c2ccccc2OC)ccc1O (stereo unspecified),0,0,0,0,0,0
O=C(O)Cn1nc2ccccc2n1,0,22940,0,0,?,0
COc1ccc(NC(=O)C2CCN(S(=O)(=O)c3c(C)noc3/C=C/N(C)C)CC2)cc1,0,0,0,0,0,36.8
COc1ccc(-c2ccc3c(c2)CN(C(=O)C(C)(C)C)Cc2cnnn2-3)cc1,140,0,0,0,0,-
Cc1cc(C)c2[nH]c(=O)c(C(c3nnnn3CC3CCCO3)N3CCC(C)CC3)cc2c1 (stereo unspecified),0,26168,0,0,?,0
CC12CCC(=O)C=C1CCC1C2C(O)CC2(C)C1CCC2(O)C(=O)COC(=O)COCC(=O)O (stereo unspecified),0,0,0,0,0,0
O=C(CN1CCN(c2ccccn2)CC1)N1c2ccccc2Sc2ccc(C(F)(F)F)cc21,0,17711,0,0,0,0
Cn1cc(-c2nnnn2-c2cccc(C(F)(F)F)c2)c(C(F)(F)F)n1,0,24492,0,0,0,0
CCCn1c(C)c(C(=O)OCC)c(O)c(-c2ccccc2)c1=O,0,0,0,0,0,0
Cc1ccc(-n2c(SCC(=O)NCc3ccco3)nc3c(sc4ccccc43)c2=O)cc1,0,0,0,0,0,0
SMILES,Mtb FBA inh,Autofluor counter,BoNT-F LC inh,Anthrax LF inh2,BoNT-A LC inh2,GDH-TPI counter
CCOC(=O)/C(C(N)=NCc1ccco1)=C(/O)c1ccccc1,0,23453,0,0,0,0
CCN1CCN(C(c2cccs2)C(C)NC(=O)c2ccco2)CC1 (stereo unspecified),0,23437,0,0,0,0
CCn1c(C)c(C)c2cc(C(=O)NC3CCCCCC3)ccc21,0,0,0,0,0,0
CCOc1ccc(C(=O)NC(=S)Nc2ccc(N3CCC(C)CC3)cc2)cc1[N+](=O)[O-],0,0,39,0,0,0
CCCN(CCC)S(=O)(=O)c1ccc(NC(=O)Cc2cccs2)cc1,0,25405,0,0,?,0
CC(C)NC(=O)/C(=C\c1cccc([N+](=O)[O-])c1)NC(=O)c1ccccc1,0,22798,0,0,0,0
CCc1nonc1NC(=O)c1oc2ccccc2c1C,0,0,0,0,0,0
Cc1ccc(S(=O)(=O)/N=C(/Nc2cccc3ccccc23)c2ccc(F)cc2)cc1,0,0,0,0,0,0
CCCCCCCCCCS(=O)(=O)N/N=C/c1ccc([N+](=O)[O-])cc1,0,21737,0,0,?,0
CCCN1CCN(C(=O)C2CCN(S(=O)(=O)c3c(C)noc3/C=C/c3ccc(C)cc3)CC2)CC1,0,0,0,0,0,32.1
CCN(CC)S(=O)(=O)c1ccc(/C=C/C(=O)Nc2cccc(F)c2)cc1,0,0,0,0,0,0

# Assay outcomes as filed in PubChem BioAssay.
